# Measured values: PMC5540273 (PLoS ONE, 2017)
# Legend:
# Details in all cases: concentration: 1 μM, replicates: in singlicate; n = 1
# PRKCH = test system: PRKCH
# PRKCI = test system: PRKCI
# PRKCQ = test system: PRKCQ
# PRKD1 = test system: PRKD1
# PRKD2 = test system: PRKD2
# PRKD3 = test system: PRKD3
# PRKG1 = test system: PRKG1
# PRKG2 = test system: PRKG2
# PRKR = test system: T1, PRKR
# T1 construct: gene EIF2AK2
# PRKX = test system: PRKX
# PRP4 = test system: PRP4
# PYK2 = test system: T2, PYK2
# T2 construct: gene PTK2B
# QSK = test system: QSK
# RAF1 = test system: RAF1
# RET = test system: RET
# RIOK1 = test system: RIOK1
# RIOK2 = test system: RIOK2
# RIOK3 = test system: RIOK3
# RIPK1 = test system: RIPK1
# RIPK2 = test system: RIPK2
# 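Note: KINOMEscan kinase panel screen.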
Compound,%Inh (PRKCH) [%],%Inh (PRKCI) [%],%Inh (PRKCQ) [%],%Inh (PRKD1) [%],%Inh (PRKD2) [%],%Inh (PRKD3) [%],%Inh (PRKG1) [%],%Inh (PRKG2) [%],%Inh (PRKR) [%],%Inh (PRKX) [%],%Inh (PRP4) [%],%Inh (PYK2) [%],%Inh (QSK) [%],%Inh (RAF1) [%],%Inh (RET) [%],%Inh (RIOK1) [%],%Inh (RIOK2) [%],%Inh (RIOK3) [%],%Inh (RIPK1) [%],%Inh (RIPK2) [%]
COc1ccc(Nc2nccc(N3CCC(NC(=O)C(C)c4ccc(Cl)cc4)CC3)n2)cc1 (stereo not drawn) [GSK1379812],6,0,0,0,16,0,2,17,0,8,18,0,0,60,38,24,0,31,22,10
CC[C@@H]1CO[C@H](C(=O)Nc2ccccc2)CN1c1cc(-c2ccc3c(N)n[nH]c3c2)nc(NC)n1 [GSK2376236],6,39,24,0,12,3,13,84,12,95,11,0,0,4,11,48,4,40,0,9
CNc1nc(-c2ccc3c(N)n[nH]c3c2)cc(N2C[C@@H](C(=O)NC3CCCCC3)OC[C@H]2C)n1 [GSK2375584],23,18,0,13,23,0,1,18,4,61,16,15,0,14,4,40,1,35,10,1
COC(=O)C(Cc1ccccc1)NC(=O)NC1CCN(c2ccnc(Nc3ccc(F)cc3)n2)C1 (stereo not drawn) [GSK1379714],10,22,0,0,0,100,0,8,6,0,33,28,0,13,21,24,0,34,18,3
Cc1ccc(NC(=O)Nc2ccc(Cl)c(C(F)(F)F)c2)cc1-c1ccc(C(=O)Nc2ccncc2)cc1 [GSK1398470],23,0,23,0,17,13,0,39,0,0,1,4,9,90,28,30,12,13,17,0
FC(F)(F)c1ccccc1-c1cc(-c2c[nH]nc2-c2ccccn2)ccn1 [GW679396],11,32,0,12,5,100,18,0,0,0,5,24,0,0,11,13,0,10,12,20
O=C(Nc1n[nH]c2nc(-c3ccco3)c(Br)cc12)C1CCN(Cc2ccccc2)C1.O=C(O)[C@H](O)[C@@H](O)C(=O)O (stereo not drawn) [SB-742034],14,34,4,14,0,18,0,2,5,0,0,6,26,15,2,0,7,0,0,0
Cc1ccc(NC(=O)c2ccc(Cl)cc2)cc1-c1ccc(C(=O)Nc2ccncc2)cc1 [GSK1398467],5,5,0,0,0,9,0,0,4,23,46,18,0,35,0,32,0,8,0,12
COc1ccc(CSc2nnc(-c3ccc4c(c3)CCO4)o2)cc1,0,0,0,0,31,0,0,0,0,0,16,0,0,0,0,0,0,21,0,0
Cn1cncc1C(=O)NC1CCN(c2ccnc(Nc3ccc(F)cc3)n2)C1 (stereo not drawn) [GSK1379717],0,7,0,0,0,4,0,99.3,0,0,35,0,0,43,0,24,0,2,2,6
CS(=O)(=O)CCNCc1nc(-c2ccc3ncnc(Nc4ccc5c(cnn5Cc5ccccc5)c4)c3c2)cs1.Cl.Cl [GW569716],11,23,0,4,0,0,0,0,0,0,49,0,9,13,0,22,0,0,0,88
CS(=O)(=O)Cc1ccc(Nc2nccc(-c3c(-c4cccc(NC(=O)C5CCCCC5)c4)nn4ncccc34)n2)cc1 [GSK350559],3,23,25,0,0,18,0,3,0,5,1,0,34,0,34,28,0,36,13,5
CN1c2ccc(-c3ccc(C(N)=O)cc3)cc2-c2[nH]ncc2S1(=O)=O,0,4,5,17,80,0,0,2,6,0,12,0,14,11,1,33,0,29,0,0
Cc1c(Cn2c(C)c(C)n3c(=O)cc(N4CCOCC4)nc23)cccc1C(F)(F)F [GSK2328680],23,0,8,0,18,8,5,91.2,0,0,23,10,6,13,4,11,11,0,17,11
COc1cccc(C2=C(Nc3cc(Cl)c(O)c(Cl)c3)C(=O)NC2=O)c1 [SB-390767],0,12,0,0,0,100,0,0,0,12,15,0,5,6,16,28,0,0,0,17
Cc1ccccc1-c1cc(-c2c[nH]nc2-c2ccccn2)ccn1 [GW680061],2,8,2,0,0,100,0,0,0,5,27,0,0,15,0,20,19,0,0,2
COc1ccc(Nc2nccc(NCCNC(=O)Nc3cc(C)ccc3C)n2)cc1 [GSK1379899],41,22,0,0,0,11,18,0,0,5,6,0,0,3,16,35,0,24,4,0
CCCCc1nn2ncccc2c1-c1ccnc(NC2CC2)n1 [GW684374],0,8,0,0,0,16,0,0,10,4,26,0,0,2,0,39,13,24,0,2
O=C(Nc1n[nH]c2cc(-c3ccsc3)ccc12)C1CC1 [SB-732932],0,0,41,82,0,0,0,8,0,1,15,11,26,0,0,83,16,0,56,0
CSc1ccc(-c2nc3n(c2-c2ccncc2)CCC3)cc1 [SKF-105561],0,37,0,27,4,0,0,0,0,0,1,0,31,0,0,0,0,5,0,74
Nc1nccc(-c2c(-c3ccc(F)cc3)ncn2C2CCN(Cc3ccccc3)CC2)n1 [SB-219980],0,0,0,0,3,0,0,0,0,0,0,0,0,0,6,0,1,0,0,76

Compound,%Inh (PRKCH) [%],%Inh (PRKCI) [%],%Inh (PRKCQ) [%],%Inh (PRKD1) [%],%Inh (PRKD2) [%],%Inh (PRKD3) [%],%Inh (PRKG1) [%],%Inh (PRKG2) [%],%Inh (PRKR) [%],%Inh (PRKX) [%],%Inh (PRP4) [%],%Inh (PYK2) [%],%Inh (QSK) [%],%Inh (RAF1) [%],%Inh (RET) [%],%Inh (RIOK1) [%],%Inh (RIOK2) [%],%Inh (RIOK3) [%],%Inh (RIPK1) [%],%Inh (RIPK2) [%]
CCn1c(-c2ccccc2)nc2cnccc21 [SB-733416],3,8,44,0,1,0,0,0,0,5,7,20,9,3,23,45,0,0,0,6
COc1ccc(CSc2nnc(-c3ccc4nccn4c3)o2)cc1C(F)(F)F,0,13,30,0,5,1,3,16,0,34,4,0,11,4,23,15,32,17,5,0
Nc1cccc(-c2ccc3c(N)n[nH]c3c2)n1 [GSK2192730],0,8,10,0,0,8,0,0,10,23,12,0,10,0,0,82,34,86,18,0
CNCc1ccc2nc(NC(=O)c3ccc(C(C)(C)C)cc3)cn2c1,0,20,0,30,2,12,0,21,0,9,36,7,12,11,14,20,86,25,2,2
Cc1ccc(NC(=O)Nc2ccccc2)cc1-c1ccc(C(=O)Nc2ccncc2)cc1 [GSK1398471],11,22,8,20,15,3,0,0,0,14,0,17,13,73,13,35,0,17,0,12
CC(C)c1cc(-c2ccc3c(N)n[nH]c3c2)nc(N)n1 [GSK2250882],0,10,6,0,0,0,24,14,6,25,4,28,4,0,0,86,14,82,0,0
Cn1cncc1-c1cc2c(Nc3ccc(OCc4ccccc4)cc3)ncnc2cn1 [GW281179],13,12,0,0,2,1,8,100,0,15,23,9,0,34,5,27,11,6,0,92.1
COc1ccc(-c2coc3ccc(-c4nnc(C)o4)cc23)cc1,13,0,19,20,0,14,15,0,0,0,17,0,0,11,0,0,15,0,0,3
Cl.Cl.Cl.N#Cc1ccc(CCNc2nccc(-c3cccc(CN4CCNCC4)c3)n2)cc1 [GSK2137462],25,21,5,1,13,0,0,4,0,4,0,0,9,12,26,28,42,37,34,24
Fc1ccc(-c2nc[nH]c2-c2ccncc2)cc1 [SB-217360],0,0,0,0,0,0,18,0,0,0,0,0,17,18,0,0,0,0,0,66
Fc1ccc(-c2nc3n(c2-c2ccncc2)CCS3)cc1 [GI98581],2,1,21,0,6,20,39,0,0,15,0,3,11,20,22,29,0,14,0,31
COc1ccc(CSc2nnc(-c3ccc4ncsc4c3)o2)cc1C(F)(F)F,0,0,10,17,7,11,0,0,3,0,20,0,0,7,0,10,13,22,0,0
Cc1c(Cn2c3ccccc3n3c(=O)cc(N4CCOCC4)nc23)cccc1C(F)(F)F [GSK2306394],22,9,10,0,10,27,28,0,25,30,0,0,0,0,0,35,12,0,4,0
COc1ccc2cc(-c3nc(-c4ccccc4C(C)C)[nH]c3-c3ccncc3)ccc2c1 [SB-660566],0,15,54,21,0,32,7,0,0,1,4,1,2,39,4,34,0,0,2,21
Cn1cnc2c(N)ncnc21 [SKF-97623],0,0,0,52,1,0,6,92.2,0,0,22,0,0,0,0,0,0,0,10,0
COc1cccc(CNC(=O)NC2CCN(c3ccnc(Nc4ccc(F)cc4)n3)C2)c1 (stereo not drawn) [GSK1379723],2,10,0,0,0,14,0,0,0,6,7,3,2,12,8,30,0,0,0,7
Cc1cnc(N)c(/C=C/c2cncc(C(=O)NCCc3ccc(Cl)cc3Cl)c2)c1.Cl [GSK190937],31,23,0,0,5,0,10,16,0,19,6,7,9,0,7,3,79,0,5,13
CC(=O)c1cccc(NC(=O)NC2CCN(c3ccnc(Nc4ccc(F)cc4)n3)C2)c1 (stereo not drawn) [GSK1379710],0,11,27,0,10,9,0,31,13,32,55,26,4,13,0,31,0,33,29,24
CC(=O)c1c(C)c2cnc(Nc3ccn(C)n3)nc2n(C2CCCC2)c1=O,0,0,0,0,0,0,0,0,0,0,0,0,0,0,5,0,24,0,2,0
Cc1nccc(-c2c(-c3ccc(F)cc3)ncn2CCCN2CCOCC2)n1.Cl [SB-282975],0,21,14,25,2,7,10,26,0,0,17,21,26,0,6,29,14,27,15,27
O=C1NC(=O)C(c2ccc(Cl)cc2)=C1Nc1ccc(O)cc1 [SB-340867],0,0,0,0,19,0,0,1,0,0,8,18,0,46,0,0,0,0,0,0
